Rab9 promoter act: activators of Rab9 promoter | Huh7 Rab9 promoter-luciferase reporter, luminescence, 24 h | Potency, µM (top dose mostly 9.22 µM), for the others: top-dose activation, negative = inhibition, hits mostly activators | actives 2.8% (n = 320,000); further: % of control where 0% means no effect; nearly all actives have a fitted effect of over 60% in size
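Using Huh7 cells stably transfected with Rab9 promoter–luciferase, compounds were incubated 24 h at 37 °C, 5% CO2; luciferase luminescence was read 10 min after reagent addition.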
NPC1 prom act: NPC1 promoter activation. Huh7 NPC1 promoter luciferase reporter, 24 h. Potency, µM (series often up to 9.22 µM), without a hit: at the top dose activation, usual class: activators. actives 2.4% (n = 320,000). AID 485313; further: % of control where 0% means no effect; nearly all actives have a fitted effect of over 60% in size
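Stable NPC1-promoter luciferase Huh7 line; cpd (DMSO) 24 h, 37 °C, 5% CO2; Amplite luciferase reagent 10 min RT; luminescence readout. qHTS format.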
ELG1 repair inh: blocks ELG1-dependent DNA repair in HEK293T cells; HEK293T ELG1-luciferase reporter, luminescence, 16 h; DNA damage induced by 5-fluorouridine; Potency, µM (titrated, usually from 46.1 µM), for the others: at the highest dose activity change, negative = inhibition, usual class: inhibitors; actives 2.3% (n = 330,000); further: on the % scale 0 is the no-effect control and ±100 the full control effect; nearly all actives have a fitted effect of over 55% in size
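Step one: seed 2,000 cells per well. Step two: pin-transfer compound or DMSO alongside 5-fluorouridine. Step three: incubate 16 hr, 37 °C, 5% CO2. Step four: add ONE-Glo, wait 30 min, read luminescence.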
ELG1 genotox: genotoxicity induction in ELG1-luciferase HEK293T cells; HEK293T ELG1-luciferase reporter, luminescence, 16 h; Potency, µM (titrated, usually from 46 µM), for inactives: at the highest dose activity change, positive = activation, usual class: activators; actives 1.3% (n = 330,000); AID 504466; further: % of control where 0% means no effect; nearly all actives have a fitted effect of over 60% in size
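Genotoxicity was scored as increased ELG1-luciferase reporter signal, measured by ONE-Glo luminescence (30 min, room temperature). Compound or vehicle exposure of the HEK293T reporter cells lasted 16 hr at 37°C.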
SMN2 splice up: enhancers of SMN2 splice variant expression | HEK293 SMN2-luciferase splicing reporter, luminescence, 30-36 h | Potency, µM (titrated, usually from 46.1 µM), without a hit: at the top dose activity change, positive = activation, actives largely listed as activators | actives 2.8% (n = 210,000); further: % of control where 0% means no effect; nearly all actives have a fitted effect of over 55% in size
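qHTS luciferase splicing reporter: luminescence rises when SMN2 exon 7 is included in transfected HEK293 cells. Compound exposure lasted 30-36 h at 37C, with 4.5 mM final sodium butyrate as control, followed by a ONE-Glo read.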
FLuc counter: counter-screen for miR-21 project: firefly luciferase inhibitors or activators; actives 6.9% (n = 360,000); AID 588342; purified FLuc, Km substrates, luminescence inhibition; Potency, µM (doses to about 57.5 µM), without a hit: top-dose activity change, negative = inhibition, usual class: inhibitors; P08659;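 further: plate controls were vehicle for no effect and reference inhibitor for full effect; nearly all actives have a fitted effect of over 55% in size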
Target sequence (P08659 whole entry, looked up): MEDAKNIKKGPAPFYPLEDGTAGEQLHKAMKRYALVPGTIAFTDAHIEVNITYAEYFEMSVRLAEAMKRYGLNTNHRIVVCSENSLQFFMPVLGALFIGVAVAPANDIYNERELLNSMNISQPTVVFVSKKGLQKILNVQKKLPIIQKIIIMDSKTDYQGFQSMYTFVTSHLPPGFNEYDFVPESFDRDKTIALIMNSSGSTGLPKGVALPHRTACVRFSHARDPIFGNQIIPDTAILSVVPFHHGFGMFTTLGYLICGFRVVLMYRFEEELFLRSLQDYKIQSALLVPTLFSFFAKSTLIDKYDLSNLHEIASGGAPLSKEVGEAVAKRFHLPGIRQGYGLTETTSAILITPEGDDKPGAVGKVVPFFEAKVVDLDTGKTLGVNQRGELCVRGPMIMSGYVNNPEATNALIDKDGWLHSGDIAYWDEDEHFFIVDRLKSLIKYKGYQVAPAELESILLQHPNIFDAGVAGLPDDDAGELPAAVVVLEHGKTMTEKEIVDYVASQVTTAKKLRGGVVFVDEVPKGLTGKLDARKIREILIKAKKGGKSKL
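Purified P. pyralis luciferase, 10 nM final, with Km-level 10 uM D-luciferin and 10 uM ATP in 50 mM Tris acetate pH 7.5, 10 mM Mg acetate, 0.01% Tween-20, 0.05% BSA; 6-point qHTS titration about 60 µM downward; luminescence read.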
* marks the source's active call; other numbers are inactive results; u = inconclusive; x = not tested or not shown; [ ] = another dose, or the depositor's remark. An excerpt weighted towards active compounds, which were near 9.2% of everything screened. The call rests on the fitted dose curve; in most records, active means well fitted curve in the direction sought with a large enough effect; inconclusive means small, poorly fitted or top-dose-only effect, or another doubt; inactive means no such curve, though single readings can be large; an effect the other way counts as inactive or inconclusive. Potency means the concentration at half of the fitted maximal effect.

SMILES	Rab9 promoter act	NPC1 prom act	ELG1 repair inh	ELG1 genotox	SMN2 splice up	FLuc counter
COc1ccc(C)cc1S(=O)(=O)N(CC(=O)Nc1ccc2c(c1)OCCO2)Cc1ccccc1	-0.7%	-0.6%	18.4µM*	-8.0%	-2.1%	-4.3%
COc1ccc(OC)c(S(=O)(=O)NCCCc2ccccc2)c1	0.9%	-3.8%	0.0%	0.3%	x	-6.7%
COc1ccc2oc(C(=O)C3CC3)c(N)c2c1	u	u	u	u	u	13.5µM*
CCOC(=O)c1cnn(-c2ccc(OC)cc2)c1C1CCN(C(=O)OC(C)(C)C)CC1	x	x	x	x	-7.2%	-1.5%
COc1ccc(CNc2nc(NCc3ccc(OC)c(OC)c3)n(C(=O)c3cccs3)n2)cc1OC	-0.6%	-3.4%	u	-2.8%	-1.7%	10.7µM*
NC(=O)c1cnn2c(C(F)(F)F)cc(-c3ccccc3)nc12	x	x	x	x	-7.6%	1.6%
COc1ccc(CN(C(=O)Cn2nnc(-c3ccc(C)o3)n2)C(C(=O)NCC2CCCO2)c2ccco2)cc1 (configuration not stated)	u	u	u	u	x	0.19µM*
COc1ccc(/C=C2/SC(=O)N(NS(=O)(=O)c3ccccc3)C2=S)cc1OC	-1.3%	0.3%	-4.4%	1.0%	-10.0%	u
Nc1nc(CSc2n[nH]c(-c3ccccc3)n2)nc(Nc2ccccc2)n1	-1.4%	-1.6%	u	-17.9%	-35.2%	-9.5%
Cc1ccc(Cn2nnc3c(=O)[nH]c(C4CCN(S(=O)(=O)Cc5ccccc5)CC4)nc32)cc1	3.0%	-5.3%	14.6µM*	-4.6%	x	u
N#Cc1c(N2C(=O)c3ccc(C(=O)O)cc3C2=O)sc2c1CCCC2	-0.5%	0.1%	0.7%	-0.5%	x	u
O=C(Nc1ccc2c(c1)OCO2)Oc1ccccc1	x	x	x	x	-6.9%	10.7µM*
Cc1cccc(NC(=O)c2ccc(COc3ccccc3)o2)n1	27.0%	16.3%	27.4%	27.3%	x	16.9µM*
CCOC(=O)C(=Cc1ccc(-c2ccsc2C(=O)OC)o1)C(=O)OCC	2.7%	-2.8%	u	-11.2%	-10.8%	19µM*
Cc1ccc2nsnc2c1NC(=O)c1cccnc1Cl	-3.6%	-3.7%	4.1%	-1.1%	-1.9%	4.4%
Cc1ccc(NC(=O)c2cc3ccccn3n2)cc1F	x	x	x	x	x	2.39µM*
COc1ccc(C(=O)Nc2ccccc2C(=O)N/N=C/c2ccncc2)cc1OC	u	2µM*	u	-3.9%	x	0.239µM*
O=C(C#Cc1ccccc1)Nc1ccccc1F	u	u	u	16.7%	x	1.9µM*
Cc1sc(NC(=S)NC(=O)c2ccco2)c(C#N)c1C	u	0.2%	u	u	x	2.69µM*
O=C(N/N=C/c1cc(Cl)cc([N+](=O)[O-])c1O)c1ccc2c(c1)OCO2	-4.0%	-15.0%	u	19.4%	x	10.7µM*
Cc1sc2nc(CN(C(=O)c3cccs3)C3CCCC3)[nH]c(=O)c2c1C	-2.5%	-3.2%	u	-0.9%	-39.6%	-1.0%
Cc1ccc(C(=O)Nc2cccc(-c3ccc(N4CCOCC4)nn3)c2)cc1[N+](=O)[O-]	3.16µM*	u	u	u	x	u
COc1ccc(OC)c(CCNC(=O)c2ccc3c(c2)N(Cc2ccc(C)cc2)CCS3)c1	x	x	x	x	-5.9%	-8.3%
Cc1ccc(OC(C)C(=O)N2CCN(CCc3ccncc3)CC2)cc1C (configuration not stated)	x	x	x	x	x	-4.7%
O=C(CCc1ccccc1)Nc1nc2c(F)cc(F)cc2s1	16.7%	u	u	14.1%	x	16.9µM*
SMILES	Rab9 promoter act	NPC1 prom act	ELG1 repair inh	ELG1 genotox	SMN2 splice up	FLuc counter
COc1ccccc1C(=O)N/N=C/c1cnc2ccccc2n1	u	u	u	u	15.8µM*	u
O=C(Nc1ccc(N2CCCC2)c(Cl)c1)c1ccc(Br)o1	2.82µM*	3.55µM*	u	u	11.2µM*	5.36µM*
S=C1c2ccccc2CN1c1ccccc1	20.1%	8.9%	u	12.0%	u	u
C/C(=N/NC(=O)c1ccoc1C)c1cccc(NC(=O)C(F)(F)F)c1	27.9%	14.6%	u	u	18.1%	u
COc1ccc(C2=NCCn3nc4cc([N+](=O)[O-])ccc4c32)cc1	-0.2%	8.0%	10.2%	5.8%	x	2.6%
Cc1ccc(N2C(=O)C3C(C2=O)C2C=CC3C23CC3)cc1 (configuration not stated)	11.2%	10.4%	u	6.2%	-7.5%	10.7µM*
CCNC(=O)C1CCCN(c2nn3cc(-c4ccc(C)cc4)nc3s2)C1 (configuration not stated)	x	x	x	x	x	1.2µM*
O=C(Nc1ccccn1)c1cccc(S(=O)(=O)N2CCCc3ccccc32)c1	-4.6%	-3.3%	u	-2.7%	x	-1.6%
C[C@H](/C=C/[C@@]1(O)[C@H](C)C[C@H](O)CC1(C)C)O[C@@H]1O[C@H](CO)[C@@H](O)[C@H](O)[C@H]1O	-1.4%	-0.8%	u	-19.8%	x	u
COc1ccc(N2CCN(C(=O)CSc3n[nH]c(-c4ccccc4)n3)CC2)cc1	x	x	x	x	x	-11.8%
O=C(/C=C/c1ccc(F)cc1)c1ccccc1Br	-3.7%	-2.6%	-23.7%	-15.3%	-7.5%	19µM*
COc1cccc(Nc2ncnc3sccc23)c1	u	u	u	14.8%	x	16.9µM*
COC(=O)C(C)Sc1nnc2cc(C)c3cc(C)cc(C)c3n12 (configuration not stated)	x	x	x	x	x	-13.1%
CCN1C(=O)c2ccc(C(=O)Nc3cccc(C(=O)O)c3)cc2C1=O	u	17.6%	-2.7%	2.5%	x	0.269µM*
COc1ccc(CCC(=O)Nc2cccc(S(=O)(=O)N3CCOCC3)c2)cc1OC	-3.3%	-8.9%	-6.1%	-0.9%	x	1.7%
O=c1c2c3c(sc2nc2n1CCCC2)CCC3	6.5%	1.9%	4.5%	3.2%	12.7%	-0.4%
CC(C)(C)c1cc(NC(=O)CSc2nnc(N)s2)n(-c2ccccc2)n1	-0.6%	0.5%	-16.2%	2.7%	x	4.5%
Cc1ccc(Cn2nnc3c(=O)[nH]c(C4CCN(S(=O)(=O)c5ccccc5)CC4)nc32)cc1	7.1%	0.7%	0.9%	1.7%	8.0%	-1.2%
Clc1ccc(-c2nc(Cc3ccccc3Cl)no2)cc1	22.9%	13.5%	u	11.2%	0.1%	15.1µM*
O=C1/C(=C/c2ccc(O)c([N+](=O)[O-])c2)SC(=S)N1Cc1ccccc1	-2.1%	-3.5%	18.3µM*	-14.3%	-70.8%	u
CCCc1ccc(-c2cc(NC(=O)CSc3n[nH]c(N)n3)n(-c3ccccc3)n2)cc1	14.7%	16.9%	5.9%	u	2.4%	4.26µM*
Cc1ccnc(NC(=O)c2ccc3c(c2)C(=O)N(CC2CCCO2)C3=O)c1 (configuration not stated)	-3.1%	1.5%	19.6%	6.5%	-0.8%	21.3µM*
CCOC(=O)N1CCc2c(sc3c2c(=O)n(-c2ccccc2C(F)(F)F)c(=O)n3Cc2ccccc2C)C1	x	x	x	x	17.4%	-5.5%
